In the library only some 3.9% were active in any assay of this set; here they are far more common.
3CLpro inhibitor = SARS-CoV 3CLpro protease inhibition | hit rate 0.14% among 290,000 | recombinant SARS-CoV 3CLpro, quenched FRET peptide cleavage | inhibition, % at 6 µM | P0C6X7; in the data active means inhibition above about 12%
Autofluor counter = flagged as autofluorescent in microsphere protease counterscreen. compound autofluorescence counterscreen, microsphere flow cytometry; active compounds read high. fluorescence intensity (no concentration beside the values). hit rate 3.1% among 360,000. AID 624483; in the data active means fluorescence intensity above about 16000; inconclusive means no clear call, values can overlap the other calls
BoNT F protease = blocks Botulinum neurotoxin F light chain protease. Multiplex microsphere protease cleavage assay, flow cytometry. inhibition, % at 10 µM. hit rate 0.22% among 360,000. AID 588497; in the data active means inhibition above about 35%, passing the limit was not always enough; inconclusive means no clear call, values can overlap the other calls
CCHFV vOTU inh = blocks the CCHF virus ovarian tumor domain protease. inhibition, % at 11.5 µM. CCHFV vOTU protease, Pep-AMC fluorescence. hit rate 0.55% among 370,000; in the data active means inhibition above about 30%
BoNT-A LC inh2 = inhibitors of Botulinum neurotoxin A light chain protease; multiplex microsphere protease substrate cleavage, flow cytometry; inhibition, % at 10 µM; hit rate 0.17% among 360,000; AID 588499
Anthrax LF inh2 = inhibitors of Bacillus anthracis lethal factor protease | P15917 | multiplex microsphere protease cleavage assay, LF | inhibition, % at 10 µM | hit rate 0.12% among 360,000
Hits are given with their value; n = inactive; u = inconclusive; x = no result shown. Unless noted, no stated cut-off is given here; in the data, active means inhibition above about 30%; inconclusive means no clear call, values can overlap the other calls; inactive means below that.

SMILES	3CLpro inhibitor	Autofluor counter	BoNT F protease	CCHFV vOTU inh	BoNT-A LC inh2	Anthrax LF inh2
COCC(=O)Nc1nc2n(n1)C(c1ccccc1)CC(c1ccc(OC)cc1)N2 (stereo unspecified)	n	n	n	n	n	n
CCCCC(=O)Nc1sc2c(c1-c1nc3ccccc3s1)CCN(C(C)=O)C2	n	x	x	x	x	x
Cn1c(C(=O)NCCN2CCOCC2)cc2sccc21	n	n	n	n	n	n
COC(=O)[C@]12C[C@H](CC(=O)NCCc3ccccc3OC)C(=O)N(CCc3ccc(OC)c(OC)c3)C1=C[C@H](COCc1ccccc1)O[C@@H]2C	x	x	x	n	x	x
Cc1cc(C)n(C/C=C/Cn2nc(C)cc2C)n1	n	20615	n	n	u	n
COc1ccc([C@@H]2Sc3cc(OC)ccc3N(CCN(C(C)C)C(C)C)C(=O)[C@H]2OC(C)=O)cc1	n	20962	n	n	n	n
CCC(=O)c1cc2c(cc1NC(=O)c1ccc(C)cc1)OCCO2	n	20255	n	n	u	n
O=C(CCSCCc1ccccn1)Nc1ccc(Cl)cn1	n	20129	n	n	u	n
Cn1c(SCC(=O)Nc2nc3c(s2)CCCC3)nnc1-c1ccccc1	n	20299	n	n	n	n
C=COCCNC(=O)C1CC(=O)N(c2ccc(C)cc2)C1 (stereo unspecified)	n	24393	n	n	n	n
CC1CCN(C(=O)c2ccc(NS(C)(=O)=O)cc2)CC1	n	19949	n	n	u	n
CN1CCc2ccccc2C1C1CCNCC1 (stereo unspecified)	n	24213	n	n	n	n
Cc1cc(C(F)(F)F)c(C#N)c(SCC(=O)NC(C)(C)C)n1	n	25162	n	n	n	n
CCOC(=O)/C(=C/c1c[nH]c2ccccc12)NC(C)=O	n	19612	n	n	n	n
Cc1ccc(-n2c(COc3ccccc3)nnc2SCC(=O)Nc2ccccc2-c2ccccc2)cc1	x	x	x	n	x	x
Cc1ccccc1Cn1cc(COC(=O)NCCc2c[nH]c3ccccc23)nn1	x	x	x	n	x	x
COc1cc(N2CCCC2)c(OC)cc1/C=C(/C#N)c1ccc(Br)cc1	n	20296	n	n	n	n
COc1ccc(CN(Cc2ccccn2)C(=O)CN2C(=O)C(C)Oc3ccccc32)cc1 (stereo unspecified)	n	22997	n	n	n	n
Cc1cc(C)cc(NC(=O)N2CCC(c3nc4ccc(Cl)cc4[nH]3)CC2)c1	x	x	x	n	x	x
Cc1ccccc1N1CCN(c2ncnc3scc(-c4cccs4)c23)CC1	n	21408	n	n	n	n
COc1ccc(C(C)=O)cc1COC(=O)c1cccc(N(C)C)c1	n	n	39	n	n	n
CSc1cnn(-c2ccccc2)c(=O)c1SC	n	16177	n	n	n	n
COc1ccc(Cc2c(O)nc[nH]c2=O)cc1	n	16832	n	n	u	n
S=C(NCc1ccc(Cl)cc1)OC1CCC12CCC(c1ccccc1)CC2 (stereo unspecified)	x	x	x	n	x	x
C[C@H]1COc2cccc(NCCO)c2S(=O)(=O)N1	x	x	x	n	x	x
SMILES	3CLpro inhibitor	Autofluor counter	BoNT F protease	CCHFV vOTU inh	BoNT-A LC inh2	Anthrax LF inh2
CC(C)CNC(=O)OCc1cn(Cc2ccc(F)c(F)c2)nn1	x	x	x	n	x	x
COc1c2c(cc3c1c(=O)c1ccccc1n3C)OCO2	x	x	x	n	x	x
Cc1c(C(=O)Nc2ccncc2)oc2c1C(=O)CC(C)(C)C2	n	19786	n	n	u	n
CC(COc1ccc(C(F)(F)F)cc1)CN1CCC(C(O)(c2ccccc2)c2ccccc2)CC1 (stereo unspecified)	x	x	x	n	x	x
O=C1C[C@@H](C(=O)Nc2ccc(Cl)cc2)[C@@H](c2ccccc2)O1	x	x	x	n	x	x
CCOCCCn1c(=S)[nH]c2cc(C(=O)N3CCOCC3)ccc2c1=O	n	17022	n	n	n	n
CCC1CCCCN1C(=O)C1CC(c2cc(Cl)c(OC)cc2OC)=NO1 (stereo unspecified)	n	n	n	n	n	n
C(=N\n1cnnc1)/c1cccc(Oc2ccccc2)c1	n	22913	n	n	n	n
COc1ccc(CN2C(=O)CSCCC2(C)c2nnnn2-c2c(C)cccc2C)cc1 (stereo unspecified)	x	x	x	n	x	x
CCCCN(C(=O)CSCC(=O)Nc1cccc(C)c1)c1c(N)n(CCCC)c(=O)[nH]c1=O	x	u	n	n	n	u
COc1ccc(C2C(=O)N(C3CCCCCC3)CC(=O)N2Cc2ccccc2)cc1OC (stereo unspecified)	n	19721	n	n	n	n
COc1ccc(S[C@]2(C(=O)N3CCOCC3)CC(=O)N(C(=O)CCc3ccccc3)[C@@H]2c2ccc(OC)cc2)cc1	x	x	x	n	x	x
CN(C)c1ccc(C(=O)NCC2CCN(C(=O)C(=O)c3cccs3)CC2)cc1	x	x	x	n	x	x
CCOc1cc(-c2nc3ccccn3c2NCC2CCCO2)ccc1O (stereo unspecified)	n	22229	n	n	n	n
COc1ccc(-c2cc(C(=O)NCCc3ccccc3)no2)cc1OC	n	20927	n	n	n	n
CCOC(=O)N1CCN(C(=O)C(=O)c2cn(CC(=O)N3CCCCCC3)c3ccccc23)CC1	n	n	n	n	n	n
CC(C)(C)c1csc(SCC(=O)Nc2ccc(Cl)cn2)n1	n	18967	n	n	n	n
CC(=O)Nc1ccc2c(c1)nc1n2CCSC1	n	18041	n	n	n	n
COc1ccc(OC)c(S(=O)(=O)Nc2ccc(Oc3ccccc3)cc2)c1	n	21725	n	n	n	n
Cc1ccc(NC(=O)CSc2nnc(-c3ccncc3)n2N)cc1C	n	24163	n	n	n	n
COCc1cc(N2CCN(C(=O)OC(C)(C)C)C[C@@H]2C)ccc1N1C[C@@H](C)O[C@@H](C)C1	x	x	x	n	x	x
O=C(Nc1ccc(F)c(F)c1)c1cnc(-c2ccccc2)nc1-c1ccccc1	n	u	u	n	u	u
Cc1ccc([N+](=O)[O-])cc1-c1[nH]c(-c2ccc(O)c(O)c2)nc1-c1ccccc1	n	16205	n	n	n	n
O=C(Nc1ccccc1Cl)c1cnccn1	n	n	n	n	n	n
CCOC(=O)[C@@]12CCCC3=C1N(CCC3)C(=O)[C@H]2CC(=O)NCC1CCCCC1	x	x	x	n	x	x
SMILES	3CLpro inhibitor	Autofluor counter	BoNT F protease	CCHFV vOTU inh	BoNT-A LC inh2	Anthrax LF inh2
COc1ccc(-c2cc(C(F)(F)F)n3nc(N)nc3n2)cc1	n	23917	n	x	n	n
Cc1ccc(S(=O)(=O)N(CC(=O)N2CCCCCC2)c2ccccc2)cc1	n	n	n	n	n	n
COC(=O)[C@]12C[C@H](CC(=O)NCC3CCCCC3)C(=O)N(Cc3cccc4ccccc34)C1=C[C@H](C(C)C)O[C@@H]2C1CC1	x	x	x	n	x	x
CCCC(=O)NC1=C(C#N)C2(CCCC2)Cc2ccccc21	n	17626	n	n	u	n
O=C(O)CCc1ccc(S(=O)(=O)NCCc2ccccc2)cc1	n	20869	n	n	n	n
COC(=O)c1sccc1NC(=O)c1cc(C)on1	n	17750	n	x	u	n
CC(=O)C1=C(C)N(Cc2ccc(Cl)cc2)C(=S)NC1c1ccc(Cl)cc1 (stereo unspecified)	x	x	x	n	x	x

Screens: PubChem, several laboratories
